According to PubChem BioAssay (NCI):
About 83,000 compounds went through this panel and 20% of them were active in at least one assay; those are over-represented in the sample as a whole.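 Each cell line was grown in a 96-well plate and treated with one concentration of compound for 48 hours. Values below 10 were considered active.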

Experiments:
Assay in all cases: NCI-60 one-dose screen, 48 h (100 = growth as untreated, 0 = no growth, -100 = all killed)
Conditions in all cases: 10 µM unless noted
SK-MEL-2 melanoma = tested on: SK-MEL-2 melanoma
SN12C renal = tested on: SN12C renal
UO-31 renal = tested on: UO-31 renal
TK-10 renal = tested on: TK-10 renal
ACHN renal = tested on: ACHN renal
CAKI-1 renal = tested on: CAKI-1 renal
A498 renal = tested on: A498 renal
CCRF-CEM leukemia = tested on: CCRF-CEM leukemia
MOLT-4 leukemia = tested on: MOLT-4 leukemia
SR leukemia = tested on: SR leukemia
RPMI-8226 leukemia = tested on: RPMI-8226 leukemia
OVCAR-8 ovarian = tested on: OVCAR-8 ovarian
OVCAR-5 ovarian = tested on: OVCAR-5 ovarian
OVCAR-4 ovarian = tested on: OVCAR-4 ovarian
SK-OV-3 ovarian = tested on: SK-OV-3 ovarian
IGROV1 ovarian = tested on: IGROV1 ovarian
OVCAR-3 ovarian = tested on: OVCAR-3 ovarian
HS 578T breast = tested on: HS 578T breast
NCI/ADR-RES ovarian = tested on: NCI/ADR-RES ovarian

Measured: growth

C/C=C/C1OCC(CC)C(CCC)O1 (stereo not given)
inactive: SK-MEL-2 melanoma 102% | SN12C renal 99.5% | UO-31 renal 81.1% | TK-10 renal 101% | ACHN renal 110% | CAKI-1 renal 99.9% | A498 renal 91.7% | CCRF-CEM leukemia 85.4% | MOLT-4 leukemia 94% | SR leukemia 102% | RPMI-8226 leukemia 94.5% | OVCAR-8 ovarian 103% | OVCAR-5 ovarian 98.7% | OVCAR-4 ovarian 110% | SK-OV-3 ovarian 108% | IGROV1 ovarian 104% | OVCAR-3 ovarian 106% | HS 578T breast 107% | NCI/ADR-RES ovarian 108%

COc1ccc(C2CC(c3ccccc3)=Nc3ccccc3S2)cc1 (stereo not given)
inactive: SK-MEL-2 melanoma 85.6% | SN12C renal 103% | UO-31 renal 57.5% | TK-10 renal 113% | ACHN renal 103% | CAKI-1 renal 84% | A498 renal 91.8% | CCRF-CEM leukemia 85.2% | MOLT-4 leukemia 77.6% | SR leukemia 49% | RPMI-8226 leukemia 82.1% | OVCAR-8 ovarian 115% | OVCAR-5 ovarian 116% | OVCAR-4 ovarian 97.2% | SK-OV-3 ovarian 95.3% | IGROV1 ovarian 92% | OVCAR-3 ovarian 93.3% | HS 578T breast 102% | NCI/ADR-RES ovarian 94.7%

O=S(=O)(c1ccc(NC(=S)NCc2cccnc2)cc1)N1CCCCC1
inactive: SK-MEL-2 melanoma 41.6% | SN12C renal 36.1% | UO-31 renal 70.7% | TK-10 renal 112% | ACHN renal 86.9% | CAKI-1 renal 29.1% | A498 renal 97.3% | CCRF-CEM leukemia 29% | MOLT-4 leukemia 47.3% | SR leukemia 49.1% | RPMI-8226 leukemia 36.2% | OVCAR-8 ovarian 110% | OVCAR-5 ovarian 59.8% | OVCAR-4 ovarian 95.6% | SK-OV-3 ovarian 79.3% | IGROV1 ovarian 62% | OVCAR-3 ovarian 82.3% | HS 578T breast 70.3% | NCI/ADR-RES ovarian 63.4%

CCCC(=O)c1cccs1
inactive: SK-MEL-2 melanoma 115% | SN12C renal 95.6% | UO-31 renal 98% | TK-10 renal 101% | ACHN renal 103% | CAKI-1 renal 99.7% | A498 renal 61% | CCRF-CEM leukemia 102% | MOLT-4 leukemia 100% | SR leukemia 95.8% | RPMI-8226 leukemia 105% | OVCAR-8 ovarian 107% | OVCAR-5 ovarian 100% | OVCAR-4 ovarian 103% | SK-OV-3 ovarian 103% | IGROV1 ovarian 110% | OVCAR-3 ovarian 107% | HS 578T breast 95.2% | NCI/ADR-RES ovarian 101%

CCN(CC)CCN1CNC(=S)NC1
inactive: SK-MEL-2 melanoma 95.1% | SN12C renal 98.4% | UO-31 renal 83.7% | TK-10 renal 103% | ACHN renal 102% | CAKI-1 renal 106% | A498 renal 105% | CCRF-CEM leukemia 97.8% | MOLT-4 leukemia 97.1% | SR leukemia 96.4% | RPMI-8226 leukemia 99.2% | OVCAR-8 ovarian 112% | OVCAR-5 ovarian 107% | OVCAR-4 ovarian 109% | SK-OV-3 ovarian 108% | IGROV1 ovarian 113% | OVCAR-3 ovarian 109% | HS 578T breast 105% | NCI/ADR-RES ovarian 106%

Cc1onc(-c2ccccc2Cl)c1C(=O)Cl
inactive: SK-MEL-2 melanoma 113% | SN12C renal 95.7% | UO-31 renal 91.2% | TK-10 renal 110% | ACHN renal 96.2% | CAKI-1 renal 93.5% | A498 renal 95.9% | CCRF-CEM leukemia 90.9% | MOLT-4 leukemia 114% | SR leukemia 83.8% | RPMI-8226 leukemia 99.9% | OVCAR-8 ovarian 95.4% | OVCAR-5 ovarian 103% | OVCAR-4 ovarian 98% | SK-OV-3 ovarian 99% | IGROV1 ovarian 117% | OVCAR-3 ovarian 127% | HS 578T breast 102% | NCI/ADR-RES ovarian 105%

Cc1ccc(NC(=S)N2CCOCC2)cc1C
inactive: SK-MEL-2 melanoma 100% | SN12C renal 99.4% | UO-31 renal 66.3% | TK-10 renal 103% | ACHN renal 99.2% | CAKI-1 renal 101% | A498 renal 105% | CCRF-CEM leukemia 109% | MOLT-4 leukemia 100% | SR leukemia 108% | RPMI-8226 leukemia 102% | OVCAR-8 ovarian 104% | OVCAR-5 ovarian 102% | OVCAR-4 ovarian 102% | SK-OV-3 ovarian 97.9% | IGROV1 ovarian 103% | OVCAR-3 ovarian 104% | HS 578T breast 94.7% | NCI/ADR-RES ovarian 110%

COc1cc(OC)c2cc(C(=O)c3ccc(C#N)cc3)c(=O)oc2c1
inactive: SK-MEL-2 melanoma 103% | SN12C renal 81.6% | UO-31 renal 84.7% | TK-10 renal 97.7% | ACHN renal 95.2% | CAKI-1 renal 84.6% | A498 renal 99.1% | CCRF-CEM leukemia 101% | MOLT-4 leukemia 103% | SR leukemia 89.8% | RPMI-8226 leukemia 103% | OVCAR-8 ovarian 97.1% | OVCAR-5 ovarian 89.9% | OVCAR-4 ovarian 96.3% | SK-OV-3 ovarian 100% | IGROV1 ovarian 104% | OVCAR-3 ovarian 107% | HS 578T breast 82.1% | NCI/ADR-RES ovarian 101%

CSc1nc2[nH]ncc2c(=O)[nH]1
inactive: SK-MEL-2 melanoma 111% | SN12C renal 101% | UO-31 renal 101% | TK-10 renal 104% | ACHN renal 110% | CAKI-1 renal 103% | A498 renal 75.4% | CCRF-CEM leukemia 118% | MOLT-4 leukemia 110% | SR leukemia 95% | RPMI-8226 leukemia 119% | OVCAR-8 ovarian 106% | OVCAR-5 ovarian 97.7% | OVCAR-4 ovarian 123% | IGROV1 ovarian 112% | OVCAR-3 ovarian 97.3% | HS 578T breast 92% | NCI/ADR-RES ovarian 99.1%
